# Measurements published in PubChem BioAssay (NCATS).
# “And” between values parts separate entries of the source, which are not always exact repeats. Equal entries are not always repeated. Records with an inconclusive call do not appear. A number with no mark means an inactive call. The source made the active and inactive calls. The call rests on the fitted dose curve; in most records, active means well fitted curve in the direction sought with a large enough effect; inconclusive means small, poorly fitted or top-dose-only effect, or another doubt; inactive means no such curve, though single readings can be large; an effect the other way counts as inactive or inconclusive.
# Assays:
# [1] = molecular target: Cellular tumor antigen p53 (Homo sapiens) (UniProt P04637); experiment: Primary qHTS for small molecule compounds that upregulate eGFP-tagged delta133p53alpha (in N-terminal) cells. (AID 2060322); details: NCI-H358 eGFP-delta133p53alpha fluorescence, 24 h; activation: hits give high values; further: nearly all actives have a fitted effect of over 75% in size; further: potency means the concentration at half of the fitted maximal effect;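 on activation: series mostly up to about 56 µM; 0% = DMSO vehicle and 100% = reference activator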
# Cellular tumor antigen p53 (Homo sapiens), sequence (P04637 whole entry, looked up): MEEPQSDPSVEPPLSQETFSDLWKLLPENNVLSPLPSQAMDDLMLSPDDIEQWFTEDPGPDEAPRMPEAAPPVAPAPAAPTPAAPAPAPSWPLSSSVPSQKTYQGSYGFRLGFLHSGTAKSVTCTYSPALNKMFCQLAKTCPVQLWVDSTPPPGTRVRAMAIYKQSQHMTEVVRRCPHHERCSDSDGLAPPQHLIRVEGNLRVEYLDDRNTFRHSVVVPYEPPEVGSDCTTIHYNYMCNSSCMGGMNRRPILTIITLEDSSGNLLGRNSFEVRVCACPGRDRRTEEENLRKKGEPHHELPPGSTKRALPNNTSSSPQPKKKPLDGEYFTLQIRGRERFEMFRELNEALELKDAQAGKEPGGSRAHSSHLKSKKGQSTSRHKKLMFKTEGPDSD
# Procedure, shortened: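 NCI-H358 cells pre-induced 24 h with 10 ng/ml doxycycline to express N-terminal eGFP-delta133p53alpha, then dosed 24 h at 37C without doxycycline; fixed, Hoechst-stained, GFP intensity by laser scanning cytometry, normalized to DMSO (0%) and 57.5 uM 5-azacytidine (100%).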
# [2] = molecular target: Aldehyde dehydrogenase, mitochondrial (Homo sapiens) (UniProt P05091); experiment: qHTS for Inhibitors of the Aldehyde Dehydrogenase Family (ALDH2) Primary screen (AID 2061308);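 further: plate controls were vehicle for no effect and reference inhibitor for full effect; nearly all actives have a fitted effect of over 55% in size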
# [3] = molecular target: Retinaldehyde dehydrogenase 3 (Homo sapiens) (UniProt P47895); experiment: qHTS for Inhibitors of the Aldehyde Dehydrogenase Family (ALDH1A3) Primary screen (AID 2061315);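 further: plate controls were DMSO vehicle for no effect and reference inhibitor for full effect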
# [4] = BET inhibitor-based combinations targeting novel dependencies in MECOM-rearranged (r) AML: SET-2 cell line (AID 2202231); details: SET-2 AML cells viability, CellTiter-Glo luminescence, 48 h; viability: hits give low values, concentration not given here; further: nearly all actives have a fitted effect of over 35% in size; further: potency means the concentration at half of the fitted maximal effect;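 on viability: plate controls were DMSO treated cells for no effect and wells without cells for full effect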
# Procedure, shortened: (§1)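 Cells were plated at 500 per well and exposed to an 11-point dose series of each drug for 48 hr. Viability was measured by CellTiter-Glo luminescence, normalized to DMSO and empty-well controls, and summarized as AUC and per-cell-line Z-AUC.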
# [5] = BET inhibitor-based combinations targeting novel dependencies in MECOM-rearranged (r) AML: OCI-AML3 cell line (AID 2202232); details: Potency: OCI-AML3 viability; further: nearly all actives have a fitted effect of over 35% in size; further: potency means the concentration at half of the fitted maximal effect
# Procedure, shortened: as §1
# [6] = BET inhibitor-based combinations targeting novel dependencies in MECOM-rearranged (r) AML: MV-4-11 cell line (AID 2202233); further: nearly all actives have a fitted effect of over 45% in size; further: potency means the concentration at half of the fitted maximal effect
# Procedure, shortened: (§2)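 Activity is given as area under the curve and as Z-AUC, mean-centred within each cell line. It comes from 11-point dose curves normalized to DMSO and empty wells. CellTiter-Glo luminescence was read after 48 hr drug exposure of 500 cells/well.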
# [7] = BET inhibitor-based combinations targeting novel dependencies in MECOM-rearranged (r) AML: HNT-34 cell line (AID 2202234); further: nearly all actives have a fitted effect of over 35% in size; further: potency means the concentration at half of the fitted maximal effect
# Procedure, shortened: as §2
# [8] = BET inhibitor-based combinations targeting novel dependencies in MECOM-rearranged (r) AML: UCSD-AML1 cell line (AID 2202235); further: nearly all actives have a fitted effect of over 40% in size; further: potency means the concentration at half of the fitted maximal effect
# Procedure, shortened: as §2
# [9] = molecular target: Aldehyde dehydrogenase 1A1 (Homo sapiens) (UniProt P00352); experiment: qHTS for Inhibitors of the Aldehyde Dehydrogenase Family (ALDH1A1) Confirmatory screens (AID 2061316); further: nearly all actives have a fitted effect of over 65% in size; on activity change, negative = inhibition: on the % scale 0 is the no-effect control and ±100 the full control effect
# [10] = BET inhibitor-based combinations targeting novel dependencies in MECOM-rearranged (r) AML: AML-191 cell line (AID 2202236; further: nearly all actives have a fitted effect of over 35% in size; further: potency means the concentration at half of the fitted maximal effect)
# Procedure, shortened: as §1
# [11] = BET inhibitor-based combinations targeting novel dependencies in MECOM-rearranged (r) AML: AML-194 cell line (AID 2202237;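 further: plate controls were vehicle wells for no effect and wells without cells for full effect; nearly all actives have a fitted effect of over 40% in size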)
# Procedure, shortened: as §1
compound,measurement,setting,value
CC(=O)O[C@@H](C[C@@H]1C=C(C)C(=O)O1)[C@H](C)[C@H]1CCC2[C@@]3(C)CC[C@H](O[C@@H]4O[C@H](CO)[C@@H](O)[C@H](O)[C@H]4O[C@@H]4O[C@@H](C)[C@H](O)[C@@H](O)[C@H]4O)C(C)(C)C3CC[C@@]2(C)[C@@]12COC(=O)C2 (stereo not given in full),activation,[1],1.79%
same,Potency,[2],inactive
same,Potency,[3],inactive
O=C(Nc1ccc(-c2ccnc(Nc3ccc(N4CCOCC4)cc3)n2)cc1)C1CCCN1 (stereo not given),activation,[1],-5.36%
same,Potency,[2],inactive
same,Potency,[3],inactive
same,Potency,[4],9340 nM (active)
same,Potency,[5],16600 nM (active)
same,Potency,[6],2350 nM (active)
same,Potency,[7],5900 nM (active)
same,Potency,[8],1660 nM (active)
CC(=O)c1c(O)cc(O[C@@H]2O[C@H](CO)[C@@H](O)[C@H](O)[C@H]2O)cc1O,activation,[1],-8.04%
same,Potency,[2],inactive
same,Potency,[3],inactive
same,Potency,[9],inactive
CCn1nnc2c(N3CCOCC3)nc(-c3ccc(NC(=O)Nc4ccc(C(=O)N5CCN(C)CC5)cc4)cc3)nc21,activation,[1],37.4% and 20.5%
same,Potency,[2],inactive
same,Potency,[3],inactive
same,Potency,[4],1860 nM (active)
same,Potency,[5],263 nM (active)
same,Potency,[6],166 nM (active)
same,Potency,[7],148 nM (active)
O=C(NOCC1CC1)c1ccc(F)c(F)c1Nc1ccc(I)cc1Cl,activation,[1],13% and 35.6% and 22.3%
same,Potency,[2],inactive
same,Potency,[3],inactive
same,Potency,[4],23500 nM (active)
same,Potency,[5],296 nM (active)
same,Potency,[6],7420 nM (active)
same,Potency,[7],8330 nM (active)
same,Potency,[8],16600 nM (active)
same,Potency,[10],11800 nM (active)
Cc1nc(NC(=O)N2CCC[C@H]2C(N)=O)sc1-c1ccnc(C(C)(C)C(F)(F)F)c1,activation,[1],-25%
same,Potency,[2],inactive
same,Potency,[3],inactive
same,viability,[4],89%
NC1(Cc2ccc(Cl)cc2)CCN(c2ncnc3[nH]ccc23)CC1,activation,[1],-4.16% and 18.8%
same,Potency,[2],inactive
same,Potency,[3],inactive
same,Potency,[4],14800 nM (active)
same,Potency,[5],6610 nM (active)
same,Potency,[6],7420 nM (active)
same,Potency,[7],7420 nM (active)
same,Potency,[8],5250 nM (active)
CO[C@@H](C)Cn1c(=O)n(C)c2cnc3ccc(-c4cncc(C(C)(C)O)c4)cc3c21,activation,[1],-10.7%
same,Potency,[2],inactive
same,Potency,[3],inactive
same,Potency,[4],934 nM (active)
same,Potency,[5],1180 nM (active)
same,Potency,[6],332 nM (active)
same,Potency,[7],372 nM (active)
same,Potency,[8],263 nM (active)
same,Potency,[10],235 nM (active)
CC1(C)CC(=O)c2c(C(F)(F)F)nn(-c3ccc(C(N)=O)c(NC4CCC(O)CC4)c3)c2C1 (stereo not given),activation,[1],11.9% and -1.67%
same,Potency,[2],inactive
same,Potency,[3],inactive
same,Potency,[4],148 nM (active)
same,Potency,[5],74.2 nM (active)
same,Potency,[6],37.2 nM (active)
same,Potency,[7],93.4 nM (active)
same,Potency,[8],105 nM (active)
CCC(O)C(C)C1CCC(C(C)C(=O)O)O1 (stereo not given),activation,[1],13.4%
same,Potency,[2],inactive
same,Potency,[3],inactive
same,Potency,[9],inactive
COc1c(OCCCN2CCOCC2)ccc2c3n(c(=NC(=O)c4cnc(N)nc4)nc12)CCN3,activation,[1],8.4% and -29.5%
same,"activity change, negative = inhibition",[2],-4.59% [at 11.2 µM]
same,"activity change, negative = inhibition",[3],13.9% [at 11.2 µM]
same,Potency,[4],1080 nM (active)
same,Potency,[5],34 nM (active)
same,Potency,[6],85.5 nM (active)
same,Potency,[7],959 nM (active)
same,Potency,[8],42.8 nM (active)
Nc1cccc(-c2cc3c(Oc4cccc(O)c4)ncnc3[nH]2)c1,activation,[1],-3.57%
same,Potency,[2],inactive
same,Potency,[3],inactive
same,Potency,[4],20900 nM (active)
same,Potency,[5],13200 nM (active)
same,Potency,[6],2950 nM (active)
same,Potency,[7],468 nM (active)
same,Potency,[8],8330 nM (active)
same,Potency,[10],3320 nM (active)
O=C1CCC[C@@H]2[C@H]3CCC[N+]4([O-])CCC[C@@H](CN12)[C@@H]34 (stereo not given in full),activation,[1],7.08% and -17.9%
same,Potency,[2],inactive
same,Potency,[3],inactive
same,viability,[4],118%
same,Potency,[5],inactive
same,Potency,[6],inactive
same,Potency,[7],inactive
same,Potency,[8],inactive
same,Potency,[10],inactive
same,Potency,[11],inactive
COC(=O)C1(C)CCCC2(C)c3ccc(C(C)C)cc3C(O)C(O)C12 (stereo not given),activation,[1],-14.3%
same,Potency,[2],inactive
same,Potency,[3],inactive
CCN(c1cc(C#CCN2CCOCC2)cc(C(=O)NCc2c(C)cc(C)[nH]c2=O)c1C)C1CCC(N(C)CCOC)CC1 (stereo not given),activation,[1],-11.7%
same,Potency,[2],inactive
same,Potency,[3],inactive
same,viability,[4],113%
same,Potency,[5],inactive
same,Potency,[6],inactive
same,Potency,[7],inactive
same,Potency,[8],inactive
same,Potency,[10],inactive
same,Potency,[11],inactive
O=C(NCc1cccc(O)c1)Nc1nc(-c2ccncc2)cs1,activation,[1],6.25%
same,Potency,[2],inactive
same,Potency,[3],inactive
same,viability,[4],92.2%
CC(C)(C)c1nc(-c2cccc(NS(=O)(=O)c3c(F)cccc3F)c2F)c(-c2ccnc(N)n2)s1,Potency,[1],26900 nM (active)
same,Potency,[2],inactive
same,Potency,[3],inactive
same,viability,[4],98%
O=C(NCCN1CCCC1)c1cc(-c2ccc(CN3CCOCC3)cc2)nc2ccc(F)cc12,activation,[1],3.67%
same,Potency,[2],inactive
same,Potency,[3],inactive
